We go through 68 compounds from PubChem BioAssay AID1259343 (VanderVen Lab, College of Veterinary Medicine, Cornell …, 2017).

SMILES strings stand for the structures. The campaign covered roughly 6,200 compounds. About 2,900 (47%) were called active. Cut-off read from the data, not from the text of the source: active = inhibition above about 50%; inactive = the rest. So high a share suggests a set chosen from earlier hits. This is one part of the list.

This assay in a line: Mycobacterium tuberculosis growth inhibition, primary screen (AID 1259343). Conditions: inhibition: at 10 µM, active compounds read high; outcome: 10 uM.
As a reminder, the inhibition is the relative decrease from the control value, in per cent. As for `Nc1ccn2ncc([P+](c3ccccc3)(c3ccccc3)c3ccccc3)c2n1`, the inhibition was 24% (inactive).

`Fc1ccccc1-c1noc2nc(NC3CC3)ccc12`: the inhibition was 70.5% (active). Then `O=C1C(c2ccccc2)C=Nc2c(-c3ccccc3)cnn21` (stereo not drawn), with -23.2% (inactive). As to `Cc1cccc(OC(C)C(=O)Nc2nc(C(C)C)cs2)c1` (stereo not drawn), the inhibition is 29.5% (inactive). `CCCn1c(=O)c2c(nc3n2CCCN3Cc2ccccc2)n(C)c1=O`: the inhibition is 33.4% (inactive). The figure for `Nc1ccc(S(=O)(=O)Nc2ccc([N+](=O)[O-])cc2O)cc1` is 53.9% (active); for `CCc1nc2c(c(=O)c3ccccc3n2C)c(=O)n1CCc1ccccc1` it is -31.8% (inactive). Then `Clc1ccc(-c2nc(NCCN3CCOCC3)c3ccc(Cl)cc3n2)cc1`, with 47.7% (inactive); and `CCCCc1ccc(Nc2nnc(SCC(=O)NC3CCCC3)s2)cc1`, with 86% (active). Then `Fc1cccc(CN2CCN(Cc3ccc(-c4ccccc4)nc3)CC2)c1`, with 27.7% (inactive).

For `CCN(CC)c1ncnc(N2CCC(c3ccccc3)CC2)c1N`, the inhibition was 56.1% (active). The figure for `O=[N+]([O-])c1ccc(C=NNc2ccc(Cl)cc2)o1` is -17.5% (inactive); for `N#CCOc1ccc(NC(=O)CCOc2ccc(F)cc2Cl)cc1` it is 81.4% (active); for `CN(C)c1c(Cl)cccc1NC(=O)NCc1ccoc1` it is 40.8% (inactive). In the case of `c1nc(NC2CC3CC2C2CCCC32)c2sccc2n1` (stereo not drawn), the inhibition is 30.1% (inactive). Then `COc1cccc(C2c3c(oc4cc(C)c(C)cc4c3=O)C(=O)N2c2nccs2)c1OC` (stereo not drawn), with -18.6% (inactive); and `O=S(=O)(Nc1ccccc1I)c1ccc(C(F)(F)F)cc1`, with 41.5% (inactive); and `CCCc1cc(=O)[nH]c(-n2nc(C)cc2NC(=O)c2cccc(OC)c2)n1`, with 99.8% (active).

For the compound `CN(CCC(O)c1ccccc1)C(=O)c1ccc(Cl)s1` (stereo not drawn), the inhibition was 13.2% (inactive). The figure for `Cc1[nH]n(-c2cccc(Cl)c2)c(=O)c1C=NCCc1ccccc1` is 72.9% (active); for `CCOC(=O)c1sc2nc(C)nc(NCC(C)C)c2c1C` it is -22.6% (inactive); for `COC(=O)Cc1ccc(OCC(=O)NC(C)c2ccc(Cl)cc2)cc1` (stereo not drawn) it is 20.1% (inactive). Consider `Cc1csc2nc(CNc3cccc(C#Cc4cccs4)c3)cc(=O)n12`, for which the inhibition was 60.6% (active). Then `NC(=O)c1ccc(-c2nc(-c3ccc4c(c3)OCCO4)c(-c3ccccn3)[nH]2)cc1`, with 40.2% (inactive); and `N#CC(O[C@@H]1O[C@H](CO[C@@H]2O[C@H](CO)[C@@H](O)[C@H](O)[C@H]2O)[C@@H](O)[C@H](O)[C@H]1O)c1ccccc1` (stereo partly drawn), with -0.91% (inactive); and `Cc1ccc(SCC(=O)N2CCN(Cc3ccccc3)C2=O)cc1`, with 20.7% (inactive). Then `c1csc(-c2nnc(SCc3ccc4c(c3)OCO4)n2C2CC2)c1`, with -34.7% (inactive). For the compound `c1ccc2oc(COc3ccc4c(C5CC5)noc4n3)cc2c1`, the inhibition was 81.1% (active). As to `COC(=O)c1cc(-c2cc3ccccc3o2)on1`, the inhibition is 99.1% (active).

Consider `Nc1ccc(Oc2cc(N)cc(Oc3ccccc3)c2)cc1`, for which the inhibition is -36.6% (inactive).

On to `Cc1ccn(C(=O)Cc2csc(-c3ccccn3)n2)c(=NC2CCCCC2)c1`, for which the inhibition is -7.81% (inactive). For `O=S(=O)(NCCc1cccc(Cl)c1)N1CCCCCC1`, the inhibition is 21.7% (inactive). The figure for `CCOC(=O)Cn1c(=NC(=O)c2cc(C)no2)sc2cccc(F)c21` is 49.7% (inactive). Turning to `COc1ccc(OCCCCOc2ccccc2[N+](=O)[O-])cc1`, the inhibition is 76.2% (active). Then `CCc1cc(=O)[nH]c(-n2nc(C)cc2NC(=O)c2cccc3ccccc23)n1`, with 13.9% (inactive). With `N#CC(=Cc1ccncc1)c1nnc2n1CCCCC2`, the inhibition was -11% (inactive). Then `COc1ccc(NC(=S)Nc2ccc3cn[nH]c3c2)cc1`, with 68.9% (active). The figure for `O=C1N=C2OC=C(C(=O)Nc3ccc(-n4cccn4)cc3)N2CCN1` is 60.6% (active); for `O=C(Nc1nc(-c2c[nH]c3ccccc23)cs1)c1ccc(F)cc1Cl` it is 17% (inactive); for `COCCNC(=S)NN=Cc1cccs1` it is 38.1% (inactive).

For `COc1ccc(CNc2ccc([N+](=O)[O-])cc2)cc1`, the inhibition is 4.07% (inactive).

`CNc1ccc(-c2ccc(CC#N)cc2)cn1`: the inhibition was 38.5% (inactive). With `Cc1cccc(-c2ccc(NC(=O)C3CCN(C(=O)c4ccc(F)cc4)CC3)cc2)c1`, the inhibition is 81.5% (active).

With `O=C(Nc1nnc(C2CC2)s1)N1CCC(Cc2cccc(F)c2)CC1`, the inhibition is -2.76% (inactive). Then `Cc1nc(SCC(=O)C23CC4CC(CC(C4)C2)C3)nc(C)c1C`, with 45% (inactive); and `O=S1(=O)N(CCN2CC=C(c3c[nH]c4cc(F)ccc34)CC2)c2cccc3c2N1CCC3`, with 12.6% (inactive). For the compound `Cc1cccc(-c2nc(C)c(Cc3ccccc3)c(N3CCNCC3)n2)c1`, the inhibition was 101% (active). `CCc1nc2sc3c(NCCN(C)C)ncnc3c2c2c1CCCC2`: the inhibition was 47.1% (inactive). Then `O=c1c(O)cccc2cc(O)c(O)c(O)c12`, with 64.6% (active). Regarding `c1ccc(-c2nc(-c3ccc4c(c3)OCO4)cs2)cc1`, the inhibition was -16.4% (inactive). As to `O=C(Nc1cccc(-c2nc3c(s2)CCCC3)c1)C1CC1`, the inhibition is 7.39% (inactive). Then `Cc1n[nH]c(C)c1CCCCCCOc1ccc(F)cc1`, with 87.3% (active); and `CCc1nn2c(NCCOC)cc(C)nc2c1-c1ccccc1`, with 32.2% (inactive). For the compound `CC1CCCC(C)C1NC(=O)Nc1nncc(-c2ccccc2)n1` (stereo not drawn), the inhibition is 21.4% (inactive). The figure for `Cc1oc2nc[nH]c(=O)c2c1C(=O)Nc1ccc(C(C)(C)C)cc1` is 39.2% (inactive); for `CNC(=O)Cc1ccc(-c2cc(OC)ccc2F)cc1` it is 57.2% (active).

As for `Cc1ccc(OCc2nc(CC(=O)N(C)CC3CCCCC3)cs2)cc1`, the inhibition is 79.4% (active).

Consider `O=S(=O)(c1ccc(F)cc1)N1CCCC(OCc2cc(F)cc(F)c2)C1` (stereo not drawn), for which the inhibition is 2.58% (inactive). The figure for `O=C(Nc1ccccc1)Nc1ccc(Cl)c(Cl)c1` is 95.9% (active); for `Cc1cc(C(=O)N(CCCN(C)C)c2nc3ccc(Cl)cc3s2)nn1C` it is 30.6% (inactive); for `O=C(NC1CC1)c1ccc(Oc2ccc(Br)cc2)nc1` it is 16.1% (inactive). Then `c1ccc2sc(Sc3ncnc4sccc34)nc2c1`, with 59.5% (active); and `COc1cc(OC)nc(Nc2nc(C(N)Cc3ccc(Cl)cc3)cs2)n1` (stereo not drawn), with 93.6% (active).

Take `C1CCC(C(CC2CCCCN2)C2CCCCC2)CC1` (stereo not drawn): the inhibition was 55.1% (active). Regarding `COc1ccc(N2CN=C3SCC(=O)N3C2)cc1`, the inhibition is 95.9% (active). For `COc1c(C)cc(C(=O)C2CCCN(Cc3cnc(SC)nc3)C2)cc1C` (stereo not drawn), the inhibition is 47.7% (inactive). Then `O=C(O)c1sc(Br)c(I)c1I`, with 7.67% (inactive); and `c1ccc(-c2noc3nc(OCc4ccccn4)ccc23)cc1`, with 50.7% (active).
